About 2,600 (0.7%) of roughly 370,000 compounds were called active. This is one part of a sample in which actives are shown more often than they occur.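 How the source made its calls: active means inhibition above a per-plate cutoff, mean inhibition of test wells between control levels plus 3 SD (cut at about 38% in these data); inactive means the rest.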

For this assay, the target named is COUP transcription factor 2 (Homo sapiens) (UniProt P24468). Description: COUP-TFII reporter suppression in human cells – cell-based, luciferase reporter, HEK293T, luminescence, primary screen (AID 686940).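 Further: cells cotransfected with COUP-TFII expression vector driving the NGFI-A reporter; 0% = median of COUP-TF2 test wells and 100% = reporter-only cells.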 Particulars: HEK293T NGFI-A luciferase reporter, at 8.6 µM, active compounds read high.
COUP transcription factor 2 (Homo sapiens), sequence (P24468 whole entry, looked up): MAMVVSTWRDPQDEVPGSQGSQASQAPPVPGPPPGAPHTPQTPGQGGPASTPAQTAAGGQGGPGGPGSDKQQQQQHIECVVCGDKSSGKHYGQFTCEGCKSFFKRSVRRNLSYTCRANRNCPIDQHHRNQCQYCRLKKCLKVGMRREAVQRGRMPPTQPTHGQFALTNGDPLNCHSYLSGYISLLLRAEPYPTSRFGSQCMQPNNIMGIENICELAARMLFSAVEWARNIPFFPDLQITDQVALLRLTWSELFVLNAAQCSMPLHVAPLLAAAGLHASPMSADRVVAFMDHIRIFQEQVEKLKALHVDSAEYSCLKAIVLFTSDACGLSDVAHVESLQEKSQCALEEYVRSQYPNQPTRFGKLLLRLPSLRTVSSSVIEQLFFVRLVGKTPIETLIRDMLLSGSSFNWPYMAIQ
On to `COC(=O)c1cccc(Cn2ccc3ccc(-c4ccc5ccn(C(=O)C6CCCCC6)c5c4)cc32)c1`, for which the inhibition was -12.6% (inactive).

Take `CCc1ccc(-c2nn(-c3ccccc3)cc2CSC(=N)N)cc1`: the inhibition was -5% (inactive).

With `CCN1/C(=C\c2ccc3ccccc3[n+]2CC)Sc2cc(C)ccc21`, the inhibition was 73% (active).

With `O=S1(=O)c2c(cccc2N2CC[C@H](O)C2)O[C@@H]2CCN1C2`, the inhibition was 10.5% (inactive).

Regarding `COC(=O)[C@]12C[C@H](CC(=O)NCc3cccs3)C(=O)N(CCc3ccc(OC)c(OC)c3)C1=C[C@H](C(C)C)O[C@@H]2C1CC1`, the inhibition is 17.9% (inactive).

In the case of `O=C(CSc1nnc(-c2cccc(Cl)c2)n1Cc1ccco1)Nc1ccc(OCc2ccccc2)cc1`, the inhibition was -14.7% (inactive).

In the case of `CCc1ccccc1NC(=O)CSc1nnc(-c2cccs2)o1`, the inhibition is -16.3% (inactive).

As for `O=C(NCCC1=CCCCC1)C1CCN(S(=O)(=O)c2ccc(Cl)s2)CC1`, the inhibition was 8.27% (inactive).

Take `CCOC(=O)C1=C(C)NC2=C(C(=O)CC(C)(C)C2)C1c1ccc2c(c1)OCO2` (centres undefined): the inhibition was 13.2% (inactive).

For the molecule `CCCC1CCC2(CCCN2CCOC(=O)NCc2ccccc2)CC1` (centres undefined), the inhibition was -2.03% (inactive).

For `CCCCCCN1CCS(=O)(=O)N(Cc2ccc(C(F)(F)F)cc2)C(C(=O)OC)C1` (centres undefined), the inhibition is 1.89% (inactive).

In the case of `COC[C@@H]1CCCN1c1ccc2c(c1)O[C@H](C)CCN(C1CC1)S2(=O)=O`, the inhibition was -10.8% (inactive).

As to `O=C(CCS(=O)(=O)c1ccccc1)Nc1ccc(Cl)c(Cl)c1`, the inhibition was -30.7% (inactive).

With `COc1cccc(/C=C2\CC3(OC(C)=O)CCCN2C3)c1` (centres undefined), the inhibition is -14.3% (inactive).

For `CC(C)N1CCCCC(NC(=O)c2ccc3ccccc3c2)C1=O` (centres undefined), the inhibition is -8.52% (inactive).

In the case of `CCCCNc1nc2c(c(=O)n(C)c(=O)n2C)n1Cc1cccc(OC)c1`, the inhibition was 53.5% (active).

As to `Cc1ccc(-n2nc3c(=O)n(C(C)C(=O)NCc4ccc5c(c4)OCO5)nc(C)c3c2C)cc1` (centres undefined), the inhibition is 48.1% (active).

With `Cc1cc(C(=O)CSc2nc(N)cc(=O)[nH]2)c(C)n1-c1cccc(F)c1`, the inhibition is 27.2% (inactive).

As to `O=C(C1CCCN1S(=O)(=O)c1ccccc1)N1CCc2ccccc2C1` (centres undefined), the inhibition was 7.01% (inactive).

Take `COc1ccc(N2CCN(CCNS(=O)(=O)c3ccc(C(C)(C)C)cc3)CC2)cc1`: the inhibition is 2.21% (inactive).

Turning to `NS(=O)(=O)c1ccc(CCNc2nc(C(F)(F)F)nc3ccccc23)cc1`, the inhibition is 46.6% (active).

In the case of `CN(C(N)=NC(=O)/C=C/c1ccccc1)C(C#Cc1ccccc1)Cc1ccccc1` (centres undefined), the inhibition was 4.75% (inactive).

With `COc1ccc(NC(=O)C2Cc3c(-c4cccc(NC(C)=O)c4)ccnc3O2)cc1OC` (centres undefined), the inhibition was 45% (active).

Regarding `Cc1ccc(NC(=O)c2cc(C)nn2-c2ccccc2)c(C)c1`, the inhibition is -0.68% (inactive).

The values are drawn from PubChem BioAssay AID686940 (The Scripps Research Institute Molecular Screening Center, 2013).
